The full ranking holds about 2,900 compounds; the median of “NF-kB SEAP reporter activity, fold change vs agonist alone” is about 0.99, and the highest 2% start at about 2.6. The entries come from a sample that favours the highest values as a whole.
Legend:
RAW-Dual [1] = experiment: NF-kB SEAP reporter activity, fold change vs agonist alone; cytotoxicity flag (confluency mask): not cytotoxic; higher = enhanced NF-kB activity
Summary of the method: (§1)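 Library stock was pin-tooled at 50 nL into 384-well plates of RAW-Dual macrophages (50,000 cells/well, DMEM), followed 1 h later by a PRR agonist, and the cells were kept at 37 °C, 5% CO2. Supernatant collected after 20 hours was read for IRF by QuantiLuc luminescence and for NF-κB by QuantiBlue absorbance at 620 nm. Reporter activity is fold change over agonist-alone wells, and a well counted as cytotoxic when its IncuCyte confluency was below 70% of agonist controls in both mask sets.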

RAW-Dual [2] = experiment: NF-kB SEAP reporter activity, fold change vs agonist alone; cytotoxicity flag (confluency mask): cytotoxic (confluency <70% of control); higher = enhanced NF-kB activity
Summary of the method: as §1

RAW-Dual [3] = experiment: NF-kB SEAP reporter activity, fold change vs agonist alone; higher = enhanced NF-kB activity; conditions: library stock concentration (final ~1000-fold dilution): 10 mM
Summary of the method: as §1

[4] = agonist: ODN 1826 (TLR9) 0.5 ug/mL
[5] = agonist: Pam2CSK4 (TLR2/6) 0.1 ug/mL
[6] = agonist: Pam3CSK4 (TLR2/1) 0.1 ug/mL
[7] = cytotoxicity flag (confluency mask): cytotoxic (confluency <70% of control), agonist: Imiquimod (TLR7) […]
[8] = cytotoxicity flag (confluency mask): cytotoxic (confluency <70% of control), agonist: MPLA (TLR4) […]
[9] = cytotoxicity flag (confluency mask): not cytotoxic, agonist: Imiquimod (TLR7) […]
[10] = cytotoxicity flag (confluency mask): not cytotoxic, agonist: MPLA (TLR4) […]

CN1C(=O)c2sccc2N(C)c2nc(Nc3ccc(S(N)(=O)=O)cc3)ncc21 (library stock concentration (final ~1000-fold dilution): 10 mM)
NF-kB SEAP reporter activity (RAW-Dual [1]; agonist: LPS (TLR4) 0.1 ug/mL): 5.75 | NF-kB SEAP reporter activity (RAW-Dual [1]; [4]): 3.02 | NF-kB SEAP reporter activity (RAW-Dual [1]; [5]): 1.22 | NF-kB SEAP reporter activity (RAW-Dual [1]; [6]): 2.56

Nc1nc(Nc2ccc(S(N)(=O)=O)cc2)nn1C(=O)c1c(F)cccc1F (library stock concentration (final ~1000-fold dilution): 10 mM)
NF-kB SEAP reporter activity (RAW-Dual [2]; agonist: LPS (TLR4) 0.1 ug/mL): 0.637 | NF-kB SEAP reporter activity (RAW-Dual [2]; [4]): 1.29 | NF-kB SEAP reporter activity (RAW-Dual [2]; [5]): 0.632 | NF-kB SEAP reporter activity (RAW-Dual [2]; [6]): 0.864

Nc1nc(Nc2ccc(S(N)(=O)=O)cc2)nn1C(=O)c1c(F)cccc1F
NF-kB SEAP reporter activity (RAW-Dual [3]; [7]): 1.97 | NF-kB SEAP reporter activity (RAW-Dual [3]; [8]): 1.36

COC(=O)c1ccc(O)c(O)c1
NF-kB SEAP reporter activity (RAW-Dual [3]; [9]): 0.731 | NF-kB SEAP reporter activity (RAW-Dual [3]; [10]): 1.17

COC(=O)c1ccc(O)c(O)c1 (library stock concentration (final ~1000-fold dilution): 10 mM)
NF-kB SEAP reporter activity (RAW-Dual [1]; agonist: LPS (TLR4) 0.1 ug/mL): 0.81 | NF-kB SEAP reporter activity (RAW-Dual [1]; [4]): 0.654 | NF-kB SEAP reporter activity (RAW-Dual [1]; [5]): 0.603 | NF-kB SEAP reporter activity (RAW-Dual [1]; [6]): 0.553

CS(=O)(=O)O.Cn1cc(C2=C(c3cn(CCCSC(=N)N)c4ccccc34)C(=O)NC2=O)c2ccccc21
NF-kB SEAP reporter activity (RAW-Dual [3]; [7]): 0.13 | NF-kB SEAP reporter activity (RAW-Dual [3]; [8]): 0.222

Cn1cc(C2=C(c3cccc(N)c3)C(=O)NC2=O)c2ccccc21 (library stock concentration (final ~1000-fold dilution): 10 mM)
NF-kB SEAP reporter activity (RAW-Dual [1]; agonist: LPS (TLR4) 0.1 ug/mL): 1.83 | NF-kB SEAP reporter activity (RAW-Dual [1]; [4]): 2.18 | NF-kB SEAP reporter activity (RAW-Dual [1]; [5]): 1.59 | NF-kB SEAP reporter activity (RAW-Dual [1]; [6]): 2.2

Cn1cc(C2=C(c3cccc(N)c3)C(=O)NC2=O)c2ccccc21
NF-kB SEAP reporter activity (RAW-Dual [3]; [9]): 1.55 | NF-kB SEAP reporter activity (RAW-Dual [3]; [10]): 1.7

Cn1cc(C2=C(c3ccc(Cl)cc3Cl)C(=O)NC2=O)c2ccccc21 (library stock concentration (final ~1000-fold dilution): 10 mM)
NF-kB SEAP reporter activity (RAW-Dual [1]; agonist: LPS (TLR4) 0.1 ug/mL): 3.23 | NF-kB SEAP reporter activity (RAW-Dual [1]; [4]): 2.04 | NF-kB SEAP reporter activity (RAW-Dual [1]; [5]): 1.49 | NF-kB SEAP reporter activity (RAW-Dual [1]; [6]): 2.34

CS(=O)(=O)O.Cn1cc(C2=C(c3cn(CCCSC(=N)N)c4ccccc34)C(=O)NC2=O)c2ccccc21 (library stock concentration (final ~1000-fold dilution): 10 mM)
NF-kB SEAP reporter activity (RAW-Dual [2]; agonist: LPS (TLR4) 0.1 ug/mL): 0.173 | NF-kB SEAP reporter activity (RAW-Dual [2]; [4]): 0.185 | NF-kB SEAP reporter activity (RAW-Dual [2]; [5]): 0.0599 | NF-kB SEAP reporter activity (RAW-Dual [2]; [6]): 0.138

Cn1cc(C2=C(c3ccc(Cl)cc3Cl)C(=O)NC2=O)c2ccccc21
NF-kB SEAP reporter activity (RAW-Dual [3]; [9]): 1.58 | NF-kB SEAP reporter activity (RAW-Dual [3]; [10]): 1.99

COc1cc2c3cc1Oc1c(OC)c(OC)cc4c1C(Cc1ccc(O)c(c1)Oc1ccc(cc1)CC3N(C)CC2)N(C)CC4.Cl.Cl (stereo not given)
NF-kB SEAP reporter activity (RAW-Dual [3]; [9]): 0.379 | NF-kB SEAP reporter activity (RAW-Dual [3]; [10]): 1.37

COc1cc2c3cc1Oc1c(OC)c(OC)cc4c1C(Cc1ccc(O)c(c1)Oc1ccc(cc1)CC3N(C)CC2)N(C)CC4.Cl.Cl (stereo not given) (library stock concentration (final ~1000-fold dilution): 10 mM)
NF-kB SEAP reporter activity (RAW-Dual [1]; agonist: LPS (TLR4) 0.1 ug/mL): 1.44 | NF-kB SEAP reporter activity (RAW-Dual [1]; [4]): 0.2 | NF-kB SEAP reporter activity (RAW-Dual [1]; [5]): 1.08 | NF-kB SEAP reporter activity (RAW-Dual [1]; [6]): 1.19

CC1(C)SC2C(NC(=O)C(N)c3ccccc3)C(=O)N2C1C(=O)OCOC(=O)C1N2C(=O)CC2S(=O)(=O)C1(C)C (stereo not given)
NF-kB SEAP reporter activity (RAW-Dual [3]; [10]): 1.07

CC1(C)SC2C(NC(=O)C(N)c3ccccc3)C(=O)N2C1C(=O)OCOC(=O)C1N2C(=O)CC2S(=O)(=O)C1(C)C (stereo not given) (library stock concentration (final ~1000-fold dilution): 10 mM)
NF-kB SEAP reporter activity (RAW-Dual [1]; agonist: LPS (TLR4) 0.1 ug/mL): 1.06 | NF-kB SEAP reporter activity (RAW-Dual [1]; [4]): 0.886 | NF-kB SEAP reporter activity (RAW-Dual [1]; [5]): 1.16 | NF-kB SEAP reporter activity (RAW-Dual [1]; [6]): 0.993

Cc1nc(-c2cn3c(n2)-c2ccc(-c4cnn(C(C)(C)C(N)=O)c4)cc2OCC3)n(C(C)C)n1
NF-kB SEAP reporter activity (RAW-Dual [3]; [9]): 0.619 | NF-kB SEAP reporter activity (RAW-Dual [3]; [10]): 1.84

CC(Oc1ccc2c(c1)OCCn1cc(-c3ncnn3C(C)C)nc1-2)C(N)=O (stereo not given) (library stock concentration (final ~1000-fold dilution): 10 mM)
NF-kB SEAP reporter activity (RAW-Dual [1]; agonist: LPS (TLR4) 0.1 ug/mL): 2.07 | NF-kB SEAP reporter activity (RAW-Dual [1]; [4]): 1.1 | NF-kB SEAP reporter activity (RAW-Dual [1]; [5]): 0.894 | NF-kB SEAP reporter activity (RAW-Dual [1]; [6]): 1.41

Cc1nc(-c2cn3c(n2)-c2ccc(-c4cnn(C(C)(C)C(N)=O)c4)cc2OCC3)n(C(C)C)n1 (library stock concentration (final ~1000-fold dilution): 10 mM)
NF-kB SEAP reporter activity (RAW-Dual [1]; agonist: LPS (TLR4) 0.1 ug/mL): 2.74 | NF-kB SEAP reporter activity (RAW-Dual [1]; [4]): 1.31 | NF-kB SEAP reporter activity (RAW-Dual [1]; [5]): 0.996 | NF-kB SEAP reporter activity (RAW-Dual [1]; [6]): 1.15

CC(Oc1ccc2c(c1)OCCn1cc(-c3ncnn3C(C)C)nc1-2)C(N)=O (stereo not given)
NF-kB SEAP reporter activity (RAW-Dual [3]; [9]): 0.585 | NF-kB SEAP reporter activity (RAW-Dual [3]; [10]): 1.4

OCC1OC(c2ccc(F)c(Cc3cc4ccccc4s3)c2)C(O)C(O)C1O (stereo not given)
NF-kB SEAP reporter activity (RAW-Dual [3]; [9]): 1.06 | NF-kB SEAP reporter activity (RAW-Dual [3]; [10]): 1.04

OCC1OC(c2ccc(F)c(Cc3cc4ccccc4s3)c2)C(O)C(O)C1O (stereo not given) (library stock concentration (final ~1000-fold dilution): 10 mM)
NF-kB SEAP reporter activity (RAW-Dual [1]; agonist: LPS (TLR4) 0.1 ug/mL): 1.07 | NF-kB SEAP reporter activity (RAW-Dual [1]; [4]): 0.948 | NF-kB SEAP reporter activity (RAW-Dual [1]; [5]): 1.15 | NF-kB SEAP reporter activity (RAW-Dual [1]; [6]): 1.17

Nc1ccn(C2CSC(CO)O2)c(=O)n1 (stereo not given) (library stock concentration (final ~1000-fold dilution): 10 mM)
NF-kB SEAP reporter activity (RAW-Dual [1]; agonist: LPS (TLR4) 0.1 ug/mL): 0.862 | NF-kB SEAP reporter activity (RAW-Dual [1]; [4]): 1.03 | NF-kB SEAP reporter activity (RAW-Dual [1]; [5]): 0.999 | NF-kB SEAP reporter activity (RAW-Dual [1]; [6]): 1.11

Nc1ccn(C2CSC(CO)O2)c(=O)n1 (stereo not given)
NF-kB SEAP reporter activity (RAW-Dual [3]; [9]): 0.893 | NF-kB SEAP reporter activity (RAW-Dual [3]; [10]): 1.04

COC1CCC(N2C(=O)CNc3ncc(-c4ccc(C(C)(C)O)nc4)nc32)CC1 (stereo not given) (library stock concentration (final ~1000-fold dilution): 10 mM)
NF-kB SEAP reporter activity (RAW-Dual [1]; agonist: LPS (TLR4) 0.1 ug/mL): 0.463 | NF-kB SEAP reporter activity (RAW-Dual [1]; [4]): 0.349 | NF-kB SEAP reporter activity (RAW-Dual [1]; [5]): 0.719 | NF-kB SEAP reporter activity (RAW-Dual [1]; [6]): 0.458

COC1CCC(N2C(=O)CNc3ncc(-c4ccc(C(C)(C)O)nc4)nc32)CC1 (stereo not given)
NF-kB SEAP reporter activity (RAW-Dual [3]; [9]): 0.711 | NF-kB SEAP reporter activity (RAW-Dual [3]; [10]): 0.53

Reference: the supplement of paper PMC10037445
